# Read-outs that look alike come from different tables or passages of the source.
# Columns and labels:
# MAP2K2 = settings: read-out: apparent Kd, n = 1
# MAP2K6 = settings: read-out: apparent Kd, n = 1
substance,measurement,setting,value
Lestaurtinib,potency estimated from few doses,"MAP2K2; compound concentrations:100 nM and 1000 nM (sheet 'Lestaurtinib' of Supplementary Table 1),run:Lestaurtinib_02752_R3,Plate:MR025",1310 nM
same,potency estimated from few doses,"MAP2K2; compound concentrations:100 nM and 1000 nM (sheet 'Lestaurtinib' of Supplementary Table 1),run:Lestaurtinib_02765_R1,Plate:MR026",722 nM
same,potency estimated from few doses,"MAP2K2; compound concentrations:100 nM and 1000 nM (sheet 'Lestaurtinib' of Supplementary Table 1),run:Lestaurtinib_02766_R2,Plate:MR027",959 nM
same,potency estimated from few doses,"MAP2K2; compound concentrations:100 nM and 1000 nM (sheet 'Lestaurtinib' of Supplementary Table 1),run:Lestaurtinib_02766_R3,Plate:MR027",1320 nM
same,potency estimated from few doses,"MAP2K2; compound concentrations:100 nM and 1000 nM (sheet 'Lestaurtinib' of Supplementary Table 1),run:Lestaurtinib_02768_R1,Plate:MR028",1590 nM
same,potency estimated from few doses,"MAP2K2; compound concentrations:100 nM and 1000 nM (sheet 'Lestaurtinib' of Supplementary Table 1),run:Lestaurtinib_02795_R1,Plate:MR022",925 nM
same,potency estimated from few doses,"MAP2K2; compound concentrations:100 nM and 1000 nM (sheet 'Lestaurtinib' of Supplementary Table 1),run:Lestaurtinib_02795_R2,Plate:MR022",722 nM
same,potency estimated from few doses,"MAP2K2; compound concentrations:100 nM and 1000 nM (sheet 'Lestaurtinib' of Supplementary Table 1),run:Lestaurtinib_02802_R2,Plate:MR029",958 nM
same,potency estimated from few doses,"MAP2K2; compound concentrations:100 nM and 1000 nM (sheet 'Lestaurtinib' of Supplementary Table 1),run:Lestaurtinib_02802_R3,Plate:MR029",1490 nM
same,potency estimated from few doses,"MAP2K2; compound concentrations:100 nM and 1000 nM (sheet 'Lestaurtinib' of Supplementary Table 1),run:Lestaurtinib_02896_R2,Plate:MR030",744 nM
same,potency estimated from few doses,"MAP2K2; compound concentrations:100 nM and 1000 nM (sheet 'Lestaurtinib' of Supplementary Table 1),run:Lestaurtinib_02896_R3,Plate:MR030",804 nM
same,potency estimated from few doses,"MAP2K2; compound concentrations:100 nM and 1000 nM (sheet 'Lestaurtinib' of Supplementary Table 1),run:Lestaurtinib_03172_R3,Plate:MR031",475 nM
same,potency estimated from few doses,"MAP2K2; compound concentrations:100 nM and 1000 nM (sheet 'Lestaurtinib' of Supplementary Table 1),run:Lestaurtinib_03252_R2,Plate:MR032",790 nM
same,potency estimated from few doses,"MAP2K2; compound concentrations:100 nM and 1000 nM (sheet 'Lestaurtinib' of Supplementary Table 1),run:Lestaurtinib_03260_R2,Plate:MR033",1600 nM
same,potency estimated from few doses,"MAP2K6; compound concentrations:100 nM and 1000 nM (sheet 'Lestaurtinib' of Supplementary Table 1),run:Lestaurtinib_02339_R2,Plate:MR001",162 nM
same,potency estimated from few doses,"MAP2K6; compound concentrations:100 nM and 1000 nM (sheet 'Lestaurtinib' of Supplementary Table 1),run:Lestaurtinib_02339_R3,Plate:MR001",96.9 nM
same,potency estimated from few doses,"MAP2K6; compound concentrations:100 nM and 1000 nM (sheet 'Lestaurtinib' of Supplementary Table 1),run:Lestaurtinib_02364_R2,Plate:MR002",135 nM
same,potency estimated from few doses,"MAP2K6; compound concentrations:100 nM and 1000 nM (sheet 'Lestaurtinib' of Supplementary Table 1),run:Lestaurtinib_02367_R1,Plate:MR003",158 nM
same,potency estimated from few doses,"MAP2K6; compound concentrations:100 nM and 1000 nM (sheet 'Lestaurtinib' of Supplementary Table 1),run:Lestaurtinib_02367_R2,Plate:MR003",190 nM
same,potency estimated from few doses,"MAP2K6; compound concentrations:100 nM and 1000 nM (sheet 'Lestaurtinib' of Supplementary Table 1),run:Lestaurtinib_02367_R3,Plate:MR003",165 nM
same,potency estimated from few doses,"MAP2K6; compound concentrations:100 nM and 1000 nM (sheet 'Lestaurtinib' of Supplementary Table 1),run:Lestaurtinib_02381_R1,Plate:MR004",175 nM
same,potency estimated from few doses,"MAP2K6; compound concentrations:100 nM and 1000 nM (sheet 'Lestaurtinib' of Supplementary Table 1),run:Lestaurtinib_02407_R2,Plate:MR005",137 nM
same,potency estimated from few doses,"MAP2K6; compound concentrations:100 nM and 1000 nM (sheet 'Lestaurtinib' of Supplementary Table 1),run:Lestaurtinib_02422_R3,Plate:MR006",151 nM
same,potency estimated from few doses,"MAP2K6; compound concentrations:100 nM and 1000 nM (sheet 'Lestaurtinib' of Supplementary Table 1),run:Lestaurtinib_02437_R1,Plate:MR007",184 nM
same,potency estimated from few doses,"MAP2K6; compound concentrations:100 nM and 1000 nM (sheet 'Lestaurtinib' of Supplementary Table 1),run:Lestaurtinib_02437_R2,Plate:MR007",189 nM
same,potency estimated from few doses,"MAP2K6; compound concentrations:100 nM and 1000 nM (sheet 'Lestaurtinib' of Supplementary Table 1),run:Lestaurtinib_02437_R3,Plate:MR007",22.9 nM
same,potency estimated from few doses,"MAP2K6; compound concentrations:100 nM and 1000 nM (sheet 'Lestaurtinib' of Supplementary Table 1),run:Lestaurtinib_02438_R3,Plate:MR008",132 nM
same,potency estimated from few doses,"MAP2K6; compound concentrations:100 nM and 1000 nM (sheet 'Lestaurtinib' of Supplementary Table 1),run:Lestaurtinib_02443_R2,Plate:MR009",140 nM
same,potency estimated from few doses,"MAP2K6; compound concentrations:100 nM and 1000 nM (sheet 'Lestaurtinib' of Supplementary Table 1),run:Lestaurtinib_02473_R1,Plate:MR010",176 nM
same,potency estimated from few doses,"MAP2K6; compound concentrations:100 nM and 1000 nM (sheet 'Lestaurtinib' of Supplementary Table 1),run:Lestaurtinib_02473_R2,Plate:MR010",144 nM
same,potency estimated from few doses,"MAP2K6; compound concentrations:100 nM and 1000 nM (sheet 'Lestaurtinib' of Supplementary Table 1),run:Lestaurtinib_02482_R1,Plate:MR011",212 nM
same,potency estimated from few doses,"MAP2K6; compound concentrations:100 nM and 1000 nM (sheet 'Lestaurtinib' of Supplementary Table 1),run:Lestaurtinib_02482_R3,Plate:MR011",254 nM
same,potency estimated from few doses,"MAP2K6; compound concentrations:100 nM and 1000 nM (sheet 'Lestaurtinib' of Supplementary Table 1),run:Lestaurtinib_02487_R1,Plate:MR012",142 nM
same,potency estimated from few doses,"MAP2K6; compound concentrations:100 nM and 1000 nM (sheet 'Lestaurtinib' of Supplementary Table 1),run:Lestaurtinib_02487_R2,Plate:MR012",190 nM
same,potency estimated from few doses,"MAP2K6; compound concentrations:100 nM and 1000 nM (sheet 'Lestaurtinib' of Supplementary Table 1),run:Lestaurtinib_02487_R3,Plate:MR012",157 nM
same,potency estimated from few doses,"MAP2K6; compound concentrations:100 nM and 1000 nM (sheet 'Lestaurtinib' of Supplementary Table 1),run:Lestaurtinib_02496_R1,Plate:MR013",146 nM

# Source: publication PMC11062922 (Nature Chemical Biology, 2023)
